Assay results: PubChem BioAssay (NCATS)
A number with no mark means an inactive call. Results filed as inconclusive are left out. Activity calls are given as the source filed them. Unless noted, calls come from the whole dose curve; as a rule, active = well fitted curve in either direction with a large enough effect (not every such curve was filed as active); inconclusive = small, poorly fitted or top-dose-only effect, or another doubt; inactive = flat fitted curve, though single readings scatter.

Assays:
[1] = AP1 Signaling Pathway (AID 357); details: ME-180 AP-1-bla reporter, EGF-induced, beta-lactamase ratio, 5 h; at 17.2 µM (top of the series) unless noted;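 note: ME-180 reporter cells stimulated with EGF at its EC50 level; % is set by controls: 0 for no effect and ±100 for the full control effect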
Procedure, shortened: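 Read-out was the 460nm/530nm emission ratio (excitation 405nm) after CCF4 loading for 2.5 hours at room temperature. Cells carried an AP-1-driven beta-lactamase reporter, were stimulated with EC50 EGF plus compound for 5 hours, and AC50 values came from titrations.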

[2] = target: Cytochrome P450 1A2 (Homo sapiens) (UniProt P05177); assay: p450-cyp1a2 (AID 410; calls by dose curve; note: potency is the fitted concentration of half-maximal effect;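 for activity change, negative = inhibition: -100% = full effect of reference inhibitor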)
Procedure, shortened: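 O-Demethylation of luciferin 6' methyl ether by human CYP1A2 is monitored as luciferase luminescence. Substrate sits at Km (100uM); enzyme is 20nM. Values are scaled to 57 uM furafylline as maximal inhibition.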

[3] = Stat Signaling Pathway (AID 446); details: ME-180 SIE beta-lactamase reporter, IL-6 stimulated, 5 h; at 17.2 µM (top of the series) unless noted;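 note: ME-180 cervical cancer cells given 40 pM IL-6 alongside compound; SIE-controlled beta-lactamase reporter measured as 460/530 nm FRET emission ratio; % is set by controls: 0 for no effect and ±100 for the full control effect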
Procedure, shortened: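 Normalization used AC90 stimulation (300 pM IL-6) and AC90 inhibition (125 nM pan-JAK inhibitor at 40 pM IL-6). The underlying signal is SIE-driven beta-lactamase in ME-180 cells after 5 h IL-6 exposure with compound.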

[4] = target: Glucocorticoid receptor (Homo sapiens) (UniProt P04150); assay: GR-GFP Redistribution (AID 450;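 active = compounds whose dose series gives a full or clear partial fitted curve of increased nuclear translocation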; note: potency is the fitted concentration of half-maximal effect)
[5] = target: Glucocorticoid receptor (Homo sapiens) (UniProt P04150); assay: GR-EFC Redistribution (AID 451; calls by dose curve; note: potency is the fitted concentration of half-maximal effect); details: CHO-K1 GR-EFC translocation, beta-gal luminescence, 2 h
Procedure, shortened: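 CHO-K1 cells expressing nuclear EA and GR-ED fragments of b-gal; compounds titrated up to 46 uM final, 2 h at 37 C. GR nuclear translocation read as complemented b-gal luminescence after 1 h RT detection.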

[6] = target: Mitogen-activated protein kinase 10 (Mus musculus) (UniProt Q61831); assay: JNK3 AlphaScreen Assay (AID 530);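 note: kinase came from lysate of stimulated human HepG2 cells; signal reports phosphorylation of biotinylated GST-cJun 1-79 at Ser73 with 10 µM ATP; % is set by controls: 0 for no effect and ±100 for the full control effect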
Procedure, shortened: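 Activity was read by AlphaScreen after JNK3-containing HepG2 lysate (cytokine pre-activated) phosphorylated biotinylated GST-cJun with 10 uM ATP at room temperature. Phospho-Ser73 cJun antibody with Protein-A acceptor beads provided detection.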

[7] = target: 3',5'-cyclic-AMP phosphodiesterase 4B (Homo sapiens) (UniProt Q07343); assay: qHTS Assay for Inhibitors of PDE-IV (AID 607; active = well fitted activation curve with a large enough effect in the main read-out, with a control signal flat, not every such curve was filed as active; note: % of control where 0% means no effect)
Procedure, shortened: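 HEK293 ACTOne cells with CNG channel (1000/well), endogenous PDE4; membrane potential dye, compounds up to 22.9 uM final. Fluorescence Ex 535/Em 590; RO 20-1724 (100 uM final) as reference.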

[8] = qHTS Assay for Identification of Small Molecule Agonists for Hypoxia Response Element Signaling Pathway (AID 914; active = well fitted activation curve with a large enough effect in the signal ratio, with a control signal flat, not every such curve was filed as active; the % refers to the signal ratio; note: % of control where 0% means no effect); details: ME-180 (cervical carcinoma) HRE-bla reporter, beta-lactamase ratio, CoCl2, 17 h; activation: stronger effect = higher value
Procedure, shortened: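 HRE-bla ME-180 cells, overnight plating in Opti-MEM with 0.5% dialyzed FBS; cpd titration + EC50 CoCl2, 17 h, 37 degrees Celsius; CCF4 2.5 h RT; 460/530 nm ratio; AC50.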

[9] = target: Guanine nucleotide-binding protein G(i) subunit alpha-1 (Homo sapiens) (UniProt P63096); assay: qHTS Assay for Inhibitors of RGS12 GoLoco Motif Activity (Green Fluorophore) (AID 879; active = well fitted curve in the direction sought with a large enough effect; an effect the other way counts as inactive or inconclusive;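 note: 0% = labeled peptide with Gαi1 and full inhibition = labeled peptide alone without protein; negative values mean loss of peptide binding seen as reduced polarization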)
Procedure, shortened: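 A drop in FITC polarization marked displacement of the FITC-tagged RGS12 GoLoco peptide (10 nM) from Gαi1 (50 nM). Compounds were incubated 10 min at room temperature in Tris pH 7.5 buffer containing 150 mM NaCl, 0.1 mM GDP and 0.05% NP40; unlabeled peptide titration served as control.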

[10] = target: Cytochrome P450 3A4 (Homo sapiens) (UniProt P08684); assay: qHTS Assay for Activators of Cytochrome P450 3A4 (AID 885; active = well fitted curve in the direction sought with a large enough effect; an effect the other way counts as inactive or inconclusive; note: nearly all actives have a fitted effect of over 65% in size)
Procedure, shortened: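 Human CYP3A4 dealkylates Luciferin-PPXE to luciferin, which luciferase detection converts to light. Substrate was at its KM (25uM), buffer 200mM KPO4, reaction 60 min at RT.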

[11] = target: Muscarinic acetylcholine receptor M1 (Rattus norvegicus) (UniProt P08482); assay: qHTS Assay for Antagonists of Acetylcholine Muscarinic M1 Receptor: Kinetic Measurement of Intracellular Calcium Response (AID 943; active = well fitted curve in the direction sought with a large enough effect; an effect the other way counts as inactive or inconclusive; note: potency is the fitted concentration of half-maximal effect; nearly all actives have a fitted effect of over 75% in size)
Procedure, shortened: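 Antagonism is measured as inhibition of the carbachol-evoked calcium rise in CHO cells transfected with rat M1. Cells are dye-loaded, exposed to compound for 10 min, then stimulated with 100 nM carbachol (EC80).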

[12] = target: Pyruvate kinase (Leishmania mexicana) (UniProt Q27686); assay: qHTS Validation Assay for Inhibitors of Leishmania Mexicana Pyruvate Kinase (AID 945; active = well fitted curve in the direction sought with a large enough effect; an effect the other way counts as inactive or inconclusive;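 note: 0% = DMSO only neutral control wells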)
Procedure, shortened: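 Luminescent ATP detection (PKLight) after a 1 h room-temperature reaction of 0.2 nM LmPYK E451W mutant with 0.5 mM PEP and 0.1 mM ADP at pH 7.2. Activity is normalized to DMSO-only control wells.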

[13] = target: Pyruvate kinase PKM (Homo sapiens) (UniProt P14618); assay: qHTS Assay for Activators of Human Muscle Pyruvate Kinase (AID 954; active = well fitted curve in the direction sought with a large enough effect, not every such curve was filed as active;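 note: 0% = uninhibited enzyme and -100% = no enzyme or full thiadiazolimine inhibition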)
Procedure, shortened: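 Compound pinned into substrate mix (0.5 mM PEP, 0.1 mM ADP), then 0.1 nM PKM2 added; 1 h, RT. Stop/detection luciferase reagent added, luminescence read. Normalized to no-inhibition and no-enzyme or reference-inhibitor controls.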

[14] = target: Alpha-galactosidase A (Homo sapiens) (UniProt P06280); assay: Counterscreen for Glucocerebrosidase Inhibitors: qHTS Assay for Human alpha-Galactosidase at pH 4.5 (AID 992; active = well fitted curve in the direction sought with a large enough effect; an effect the other way counts as inactive or inconclusive; note: 0% is about no effect)
Procedure, shortened: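 Steps: enzyme (2 nM final), then compound across 0.7 nM to 77 uM, then 80 uM fluorogenic galactopyranoside substrate; incubate 20 min at room temperature; quench at pH 10; measure fluorescence at 365/440 nm.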

[15] = target: alpha-glucosidase (Oryza sativa, rice) (UniProt Q653V4); assay: Counterscreen for Glucocerebrosidase Inhibitors: qHTS Assay for Rice alpha-Glucosidase at pH 5.0 (AID 997; active = well fitted curve in the direction sought with a large enough effect; an effect the other way counts as inactive or inconclusive;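 note: 0% = full activity with enzyme and -100% = basal without enzyme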)
Procedure, shortened: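 Endpoint fluorogenic assay at pH 5.0: compounds (0.7 nM to 77 uM) titrated against 4 nM rice enzyme and 400 uM 4-MU-alpha-glucoside for 20 min at room temperature; NaOH/glycine stop, read ex 365/em 440 nm, Hill-fitted AC50.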

[16] = target: Cytochrome P450 2C9 (Homo sapiens) (UniProt P11712); assay: qHTS Assay for Inhibitors and Substrates of Cytochrome P450 2C9 (AID 883; active = well fitted curve in the direction sought with a large enough effect; an effect the other way counts as inactive or inconclusive; note: % is set by controls: 0 for no effect and ±100 for the full control effect; nearly all actives have a fitted effect of over 60% in size)
Procedure, shortened: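 Human CYP2C9 (10nM) with Luciferin-H at 100uM (its KM) in 25mM KPO4; compound preincubated 10 min at 37C, then NADPH regeneration for 60 min at 37C. Luciferin read by luminescence after detection reagent; normalized to 57uM sulphaphenazole as full inhibition.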

[17] = target: Cytochrome P450 2D6 (Homo sapiens) (UniProt P10635); assay: qHTS Assay for Inhibitors and Substrates of Cytochrome P450 2D6 (AID 891; active = well fitted curve in the direction sought with a large enough effect; an effect the other way counts as inactive or inconclusive; note: potency is the fitted concentration of half-maximal effect; nearly all actives have a fitted effect of over 60% in size)
Procedure, shortened: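 Luminescent read-out of luciferin formed by 5 nM human CYP2D6 demethylating 30 uM Luciferin-ME EGE (Km level) over 60 min at room temperature after NADPH regeneration addition. Data normalized to full inhibition by 1.43 uM quinidine.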

[18] = target: Cytochrome P450 2C19 (Homo sapiens) (UniProt P33261); assay: qHTS Assay for Inhibitors and Substrates of Cytochrome P450 2C19 (AID 899; active = well fitted curve in the direction sought with a large enough effect; an effect the other way counts as inactive or inconclusive; note: % is set by controls: 0 for no effect and ±100 for the full control effect; nearly all actives have a fitted effect of over 60% in size)
Procedure, shortened: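 5 nM human CYP2C19 with 10uM Luciferin-H EGE (at KM) in 50mM KPO4, compound preincubated 10 min at 37C, then NADPH regeneration for 60 min at 37C. Luciferin read by luminescence after detection reagent; normalized to 57uM ketoconazole as full inhibition.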

[19] = NFAT Signaling Pathway (AID 444); details: Jurkat NFAT-bla M1, carbachol, beta-lactamase ratio, 5 h; at 17.2 µM (top of the series) unless noted;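 note: carbachol stimulus at about its EC50 of 1 µM final; % is set by controls: 0 for no effect and ±100 for the full control effect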
Procedure, shortened: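 Jurkat cells with NFAT-driven β-lactamase reporter and co-expressed M1 receptor, stimulated with carbachol (final 1 uM, ~EC50), compound titration, 5 h at 37 °C. CCF4 loaded 1 h at RT; 460/530 nm ratio gave %activity and AC50.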

Cytochrome P450 1A2 (Homo sapiens), sequence (P05177 whole entry, looked up): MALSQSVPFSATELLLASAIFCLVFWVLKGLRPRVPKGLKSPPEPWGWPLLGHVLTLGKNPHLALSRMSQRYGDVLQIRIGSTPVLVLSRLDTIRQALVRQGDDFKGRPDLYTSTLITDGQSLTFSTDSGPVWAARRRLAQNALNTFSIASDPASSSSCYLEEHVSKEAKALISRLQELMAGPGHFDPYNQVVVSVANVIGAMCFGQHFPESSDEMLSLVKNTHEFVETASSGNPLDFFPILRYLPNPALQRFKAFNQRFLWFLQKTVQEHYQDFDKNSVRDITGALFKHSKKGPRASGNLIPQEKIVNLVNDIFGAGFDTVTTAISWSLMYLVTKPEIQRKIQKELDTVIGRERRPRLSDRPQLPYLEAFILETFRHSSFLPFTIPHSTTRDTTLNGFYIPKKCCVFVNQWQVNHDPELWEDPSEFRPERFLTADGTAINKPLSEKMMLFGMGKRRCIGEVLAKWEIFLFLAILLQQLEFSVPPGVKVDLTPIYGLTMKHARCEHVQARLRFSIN
Glucocorticoid receptor (Homo sapiens), sequence (P04150 whole entry, looked up, the tested form may be a part): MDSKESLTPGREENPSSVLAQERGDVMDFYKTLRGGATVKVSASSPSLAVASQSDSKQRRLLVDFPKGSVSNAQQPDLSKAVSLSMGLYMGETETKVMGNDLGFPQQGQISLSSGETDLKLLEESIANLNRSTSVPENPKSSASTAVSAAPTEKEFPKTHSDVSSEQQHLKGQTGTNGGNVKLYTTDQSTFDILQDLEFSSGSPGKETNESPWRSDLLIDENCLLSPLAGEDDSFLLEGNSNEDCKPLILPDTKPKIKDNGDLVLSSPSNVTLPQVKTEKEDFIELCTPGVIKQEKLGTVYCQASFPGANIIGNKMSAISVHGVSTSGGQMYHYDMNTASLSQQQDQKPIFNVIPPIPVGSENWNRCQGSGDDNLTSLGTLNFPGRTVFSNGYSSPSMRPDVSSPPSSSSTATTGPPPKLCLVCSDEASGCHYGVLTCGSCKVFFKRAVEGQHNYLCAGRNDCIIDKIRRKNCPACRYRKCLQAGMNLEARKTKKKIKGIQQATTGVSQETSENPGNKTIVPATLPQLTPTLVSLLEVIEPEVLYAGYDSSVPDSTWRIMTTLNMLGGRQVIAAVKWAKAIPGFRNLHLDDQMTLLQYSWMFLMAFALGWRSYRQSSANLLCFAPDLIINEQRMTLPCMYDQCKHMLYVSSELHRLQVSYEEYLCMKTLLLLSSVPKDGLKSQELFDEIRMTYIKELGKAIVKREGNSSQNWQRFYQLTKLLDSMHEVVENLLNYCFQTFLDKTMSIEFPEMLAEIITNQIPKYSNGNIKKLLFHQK
3',5'-cyclic-AMP phosphodiesterase 4B (Homo sapiens), sequence (Q07343 whole entry, looked up): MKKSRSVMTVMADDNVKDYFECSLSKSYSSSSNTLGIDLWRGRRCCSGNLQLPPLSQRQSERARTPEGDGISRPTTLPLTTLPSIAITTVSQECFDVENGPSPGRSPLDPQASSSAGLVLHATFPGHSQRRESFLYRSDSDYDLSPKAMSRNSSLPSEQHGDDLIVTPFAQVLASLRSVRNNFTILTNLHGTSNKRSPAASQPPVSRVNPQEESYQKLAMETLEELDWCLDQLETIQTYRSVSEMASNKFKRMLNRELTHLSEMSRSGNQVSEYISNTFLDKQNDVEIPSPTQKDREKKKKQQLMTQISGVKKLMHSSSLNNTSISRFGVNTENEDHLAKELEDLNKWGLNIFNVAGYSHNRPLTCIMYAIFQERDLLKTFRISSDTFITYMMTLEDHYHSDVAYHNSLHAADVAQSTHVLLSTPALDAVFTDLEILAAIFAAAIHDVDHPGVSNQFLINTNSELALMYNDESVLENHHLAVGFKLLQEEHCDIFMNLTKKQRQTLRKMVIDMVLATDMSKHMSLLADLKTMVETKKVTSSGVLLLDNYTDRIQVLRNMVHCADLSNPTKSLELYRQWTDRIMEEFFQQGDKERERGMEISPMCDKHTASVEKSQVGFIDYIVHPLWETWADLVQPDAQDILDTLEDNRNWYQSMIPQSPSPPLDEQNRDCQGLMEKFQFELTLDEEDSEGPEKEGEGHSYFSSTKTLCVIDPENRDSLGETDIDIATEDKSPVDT
Alpha-galactosidase A (Homo sapiens), sequence (P06280 whole entry, looked up): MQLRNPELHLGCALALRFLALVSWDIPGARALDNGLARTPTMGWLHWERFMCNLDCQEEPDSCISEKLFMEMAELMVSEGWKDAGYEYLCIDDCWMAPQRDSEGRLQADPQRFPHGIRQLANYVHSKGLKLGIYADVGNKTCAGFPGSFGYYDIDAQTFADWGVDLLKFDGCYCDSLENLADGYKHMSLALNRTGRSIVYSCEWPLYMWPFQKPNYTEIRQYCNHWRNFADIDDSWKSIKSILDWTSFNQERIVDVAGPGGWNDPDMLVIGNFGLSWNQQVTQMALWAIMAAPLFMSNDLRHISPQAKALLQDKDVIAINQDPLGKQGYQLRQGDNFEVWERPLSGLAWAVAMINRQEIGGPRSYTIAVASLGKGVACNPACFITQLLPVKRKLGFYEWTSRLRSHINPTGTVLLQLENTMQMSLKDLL
Pyruvate kinase PKM (Homo sapiens), sequence (P14618 whole entry, looked up): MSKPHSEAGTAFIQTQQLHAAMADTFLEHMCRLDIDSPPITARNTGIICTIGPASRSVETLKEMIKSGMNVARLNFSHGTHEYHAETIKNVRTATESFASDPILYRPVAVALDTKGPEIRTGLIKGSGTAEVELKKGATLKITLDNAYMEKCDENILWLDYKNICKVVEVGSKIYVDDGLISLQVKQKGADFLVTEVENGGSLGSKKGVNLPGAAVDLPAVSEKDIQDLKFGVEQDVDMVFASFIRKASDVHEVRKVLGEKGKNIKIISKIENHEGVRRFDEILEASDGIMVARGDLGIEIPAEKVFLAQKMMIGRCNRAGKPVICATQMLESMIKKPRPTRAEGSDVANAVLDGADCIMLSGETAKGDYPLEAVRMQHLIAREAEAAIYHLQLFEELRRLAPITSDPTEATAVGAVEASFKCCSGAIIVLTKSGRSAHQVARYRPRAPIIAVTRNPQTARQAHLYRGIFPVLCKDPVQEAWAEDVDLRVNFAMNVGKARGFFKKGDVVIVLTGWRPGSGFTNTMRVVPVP
Cytochrome P450 2D6 (Homo sapiens), sequence (P10635 whole entry, looked up): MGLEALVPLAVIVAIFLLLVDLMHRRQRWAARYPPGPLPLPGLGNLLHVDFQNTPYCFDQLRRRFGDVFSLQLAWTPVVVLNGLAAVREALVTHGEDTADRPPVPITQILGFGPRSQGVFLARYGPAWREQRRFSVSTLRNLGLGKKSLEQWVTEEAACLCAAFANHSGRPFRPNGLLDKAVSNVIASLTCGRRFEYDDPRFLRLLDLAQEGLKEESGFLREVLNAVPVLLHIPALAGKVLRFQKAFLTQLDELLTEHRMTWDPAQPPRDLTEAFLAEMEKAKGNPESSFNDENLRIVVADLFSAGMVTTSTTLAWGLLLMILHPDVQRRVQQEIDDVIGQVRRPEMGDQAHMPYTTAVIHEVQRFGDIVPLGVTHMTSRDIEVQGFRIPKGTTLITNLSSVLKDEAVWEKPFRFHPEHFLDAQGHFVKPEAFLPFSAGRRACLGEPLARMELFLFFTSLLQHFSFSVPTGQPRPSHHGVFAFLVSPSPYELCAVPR
Muscarinic acetylcholine receptor M1 (Rattus norvegicus), sequence (P08482 whole entry, looked up): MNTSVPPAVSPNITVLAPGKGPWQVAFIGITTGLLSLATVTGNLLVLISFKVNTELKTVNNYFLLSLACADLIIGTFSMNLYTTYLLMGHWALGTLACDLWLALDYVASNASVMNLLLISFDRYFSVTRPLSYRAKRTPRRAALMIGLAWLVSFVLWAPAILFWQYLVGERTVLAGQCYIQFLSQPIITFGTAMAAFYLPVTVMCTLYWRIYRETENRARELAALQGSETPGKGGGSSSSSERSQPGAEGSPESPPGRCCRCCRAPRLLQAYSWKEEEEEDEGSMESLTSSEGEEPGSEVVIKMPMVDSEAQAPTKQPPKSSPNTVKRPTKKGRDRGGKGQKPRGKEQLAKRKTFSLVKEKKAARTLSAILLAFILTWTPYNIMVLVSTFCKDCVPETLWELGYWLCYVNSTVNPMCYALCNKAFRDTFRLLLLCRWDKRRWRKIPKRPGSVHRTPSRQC
Guanine nucleotide-binding protein G(i) subunit alpha-1 (Homo sapiens), sequence (P63096 whole entry, looked up): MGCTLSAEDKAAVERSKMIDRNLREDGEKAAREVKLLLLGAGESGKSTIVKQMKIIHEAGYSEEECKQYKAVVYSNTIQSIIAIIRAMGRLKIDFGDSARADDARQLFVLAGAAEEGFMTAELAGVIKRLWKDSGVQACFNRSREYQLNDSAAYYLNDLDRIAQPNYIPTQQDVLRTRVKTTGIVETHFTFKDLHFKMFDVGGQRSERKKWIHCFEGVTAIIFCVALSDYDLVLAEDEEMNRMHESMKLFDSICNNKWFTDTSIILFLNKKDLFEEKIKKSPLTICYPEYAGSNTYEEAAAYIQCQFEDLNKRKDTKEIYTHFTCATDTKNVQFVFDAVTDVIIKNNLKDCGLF
Cytochrome P450 2C9 (Homo sapiens), sequence (P11712 whole entry, looked up): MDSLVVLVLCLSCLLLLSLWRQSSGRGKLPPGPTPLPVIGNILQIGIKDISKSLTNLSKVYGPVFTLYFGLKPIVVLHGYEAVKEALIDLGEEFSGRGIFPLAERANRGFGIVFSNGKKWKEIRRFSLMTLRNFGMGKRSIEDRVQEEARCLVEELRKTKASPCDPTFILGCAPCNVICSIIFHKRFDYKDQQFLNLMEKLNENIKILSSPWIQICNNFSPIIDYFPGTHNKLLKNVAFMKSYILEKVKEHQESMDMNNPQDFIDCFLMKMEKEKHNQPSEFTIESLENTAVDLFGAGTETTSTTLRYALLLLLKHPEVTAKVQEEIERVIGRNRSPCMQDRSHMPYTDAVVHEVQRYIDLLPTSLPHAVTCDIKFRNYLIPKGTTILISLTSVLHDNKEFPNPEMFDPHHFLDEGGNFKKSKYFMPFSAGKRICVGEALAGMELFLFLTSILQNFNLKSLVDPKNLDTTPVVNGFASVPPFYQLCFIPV

`CC(=O)O[C@]12CC[N@+]3(C)CCCC[C@@H]3[C-]1Nc1ccccc12` showed an activity change, negative = inhibition [1] of 2.61% [at 7.69 µM], an activity change, negative = inhibition [2] of -11% [at 11.4 µM] and an activity, negative = inhibition [3] of 1.87% [at 7.69 µM]. For the same compound, the Potency [4] was over 46 µM, the Potency [5] was over 9.22 µM and the activity change, negative = inhibition [6] was 4.94% [at 11.4 µM]. The Potency [7] was “inactive” and the activation [8] was 4.44%.
In the case of `COc1cccc2c1[C@@H]1CN(CCCCn3c(=O)[nH]c4c(sc5ncc(-c6ccccc6)nc54)c3=O)C[C@H]1CO2`, the activity change, negative = inhibition [1] is reported as 4.55% [at 38 µM], the Potency [2] is reported as 31.6 µM (active) and the activity, negative = inhibition [3] is reported as 22.8% [at 38 µM]. For the same compound, the Potency [4] was over 46 µM, the Potency [5] was over 46 µM and the Potency [7] was “inactive”. The outcome [9] was “inactive”, the Potency [10] was “inactive” and the Potency [11] was 11.2 µM (active). For the same compound, the Potency [12] was “inactive”, the outcome [13] was “inactive” and the outcome [14] was “inactive”. The outcome [15] was “inactive”.
With `N#Cc1ccc(OC(=O)c2ccc(N=C(N)N)cc2)cc1` the activity change, negative = inhibition [1] was -0.971% [at 7.69 µM], the Potency [2] was 2.51 µM (active) and the activity, negative = inhibition [3] was -5.61% [at 7.69 µM]. The activity change, negative = inhibition [6] was 1.07% [at 11.4 µM] and the Potency [7] was “inactive”.
For `CC1(NC[C@@H](O)COc2cccc3[nH]ccc23)CCC(C(C)(C)NC(=O)CBr)CC1` (some centres undefined), the activity change, negative = inhibition [1] was 7.03% [at 38 µM], the Potency [2] was “inactive” and the activity, negative = inhibition [3] was 18.1% [at 38 µM]. For the same compound, the Potency [4] was over 46 µM, the Potency [5] was over 46 µM and the Potency [7] was “inactive”. The Potency [16] was “inactive”, the Potency [17] was 1.26 µM (active) and the Potency [18] was “inactive”.
Work on `Clc1ccccc1-c1nnc2sc(-c3ccco3)nn12` yielded an activity change, negative = inhibition [1] of -8.96%, an activity change, negative = inhibition [19] of 6.46% and an activity, negative = inhibition [3] of 0.557%.
`CC1(C)Cc2c(sc3nc4n(c(=O)c23)CCC4)CO1` showed an activity change, negative = inhibition [1] of -2.8%, an activity change, negative = inhibition [19] of 2.28% and an activity, negative = inhibition [3] of -2.43%. The Potency [4] was over 20.6 µM.
Compound `C=C(Br)Cn1c(CCCC)nc2ccccc21` has an activity change, negative = inhibition [1] of -12.4%, an activity change, negative = inhibition [19] of 1.5% and an activity, negative = inhibition [3] of 4.16%. It also gave a Potency [4] of over 20.6 µM.
In the case of `COC(=O)Cn1cc(C(=O)OC)cc(Br)c1=O`, the activity change, negative = inhibition [1] is reported as 8.29%, the activity change, negative = inhibition [19] is reported as 0.926% and the activity, negative = inhibition [3] is reported as -0.311%. The Potency [4] was over 20.6 µM.
Work on `CCCC(CCC(=O)Nc1ccc(C(=O)OC)cc1)C(=O)O` (centres undefined) yielded an activity change, negative = inhibition [1] of -9.55%, an activity change, negative = inhibition [19] of -16.6% and an activity, negative = inhibition [3] of 11.7%. The Potency [4] was over 20.6 µM.
